Measurements from PubChem BioAssay (NCI).
This is part of a sample that, as a whole, favours compounds with a hit. Of some 83,000 tested, about 20% had one in any assay.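 Step 1: grow cells in 96-well plates. Step 2: add test compound at a single concentration. Step 3: incubate 48 h. Step 4: record percent growth.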 Values without a mark were called inactive. Activity calls are given as the source filed them. Rule for the calls: active = growth percent below 10; inactive = the rest.

Columns and labels:
Assay in all cases: NCI-60 one-dose screen, 48 h (100 = growth as untreated, 0 = no growth, -100 = all killed)
EKVX NSCLC = conditions: 10 µM unless noted
SN12C renal = conditions: 10 µM unless noted
UO-31 renal = conditions: 10 µM unless noted
TK-10 renal = conditions: 10 µM unless noted
ACHN renal = conditions: 10 µM unless noted
CAKI-1 renal = conditions: 10 µM
A498 renal = conditions: 10 µM unless noted
CCRF-CEM leukemia = conditions: 10 µM unless noted
RPMI-8226 leukemia = conditions: 10 µM unless noted
OVCAR-8 ovarian = conditions: 10 µM unless noted
OVCAR-5 ovarian = conditions: 10 µM unless noted
OVCAR-4 ovarian = conditions: 10 µM unless noted
SK-OV-3 ovarian = conditions: 10 µM unless noted
IGROV1 ovarian = conditions: 10 µM unless noted
HS 578T breast = conditions: 10 µM unless noted
NCI/ADR-RES ovarian = conditions: 10 µM unless noted
SR leukemia = conditions: 10 µM unless noted
MOLT-4 leukemia = conditions: 10 µM unless noted

SMILES | growth (EKVX NSCLC) | growth (SN12C renal) | growth (UO-31 renal) | growth (TK-10 renal) | growth (ACHN renal) | growth (CAKI-1 renal) | growth (A498 renal) | growth (CCRF-CEM leukemia) | growth (RPMI-8226 leukemia) | growth (OVCAR-8 ovarian) | growth (OVCAR-5 ovarian) | growth (OVCAR-4 ovarian) | growth (SK-OV-3 ovarian) | growth (IGROV1 ovarian) | growth (HS 578T breast) | growth (NCI/ADR-RES ovarian) | growth (SR leukemia) | growth (MOLT-4 leukemia)
C/C(=C(/c1ccc(O)cc1)c1ccc(OCCN2CCCC2)cc1)c1ccc(Cl)cc1 | 57.4% | 66% | 53.8% | 84.5% | 33.7% | 41.9% | 56.5% | 43.6% | -4.71% (active) | 64.6% | 60.1% | 65.4% | 76.7% | 55.4% | 48.4% | 64.2% | – | –
C=CCn1c(SCC(=O)Nc2cccc(C(=O)/C=C/c3ccc(OC)c(OC)c3)c2)nc2ccccc2c1=O | 100% | 96.8% | 74.6% | 116% | 92.2% | 75.7% | 89.3% | 78.5% | 38.7% | 89.5% | 96.1% | 87.6% | 108% | 90.5% | 88.9% | 91.8% | – | –
C/C(Cc1ccc(Cl)cc1)=C(/c1ccccc1)c1ccc(OCCN)cc1 | 98.7% | 103% | 89.7% | 100% | 99.4% | 92.5% | 95.8% | 110% | 101% | 101% | 97.4% | 101% | 117% | 98.3% | 97.1% | 94.8% | – | –
COc1ccc([C@@H]2[C@@H](O)C(=O)N2c2cc(OC)c(OC)c(OC)c2)cc1 | 51.2% | 24.6% | 29.9% | 74.5% | 26.8% | 25.6% | -20.8% (active) | 24% | 20.3% | 2.57% (active) | 24.8% | 59.3% | 37.2% | – | 10.6% | 13.9% | – | –
COc1ccc(-c2no[n+]([O-])c2Nc2ccccc2Br)cc1 | 96.1% | 90.4% | 69.6% | 145% | 89.2% | 86% | 113% | 109% | 93.7% | 90.3% | 108% | 101% | 94.3% | 85.4% | 88.9% | 94.9% | – | –
C/C(=C(/c1ccc(O)cc1)c1ccc(OCCN2CCCCCC2)cc1)c1ccccc1 | 59% | 57.2% | 29.4% | 92.6% | 58.7% | 39.2% | 74.6% | 60% | 2.14% (active) | 69.2% | 63.3% | 68.4% | 76.1% | 61.9% | 44.3% | 65.6% | -24% (active) | –
CCOC(=O)/C(F)=C/C1CC1CCc1cccc(C(F)(F)F)c1 (stereo not drawn) | 101% | 104% | 90.4% | 99.5% | 100% | 89.4% | 93.7% | 110% | 102% | 104% | 100% | 107% | 99.8% | 113% | 103% | 106% | 106% | 104%
COc1ccc2c(C3=C(c4c[nH]c5ccccc45)C(=O)N(O)C3=O)coc2c1 | 77% | 101% | 58.2% | 144% | 94.2% | 90.2% | 85% | 26.9% | 72.1% | 77.5% | 105% | 114% | 86.5% | 77.1% | 96.4% | 99.5% | – | –
CCOC(=O)/C(F)=C/C1CC1C1CCCCC1 (stereo not drawn) | 110% | 103% | 91.5% | 95.3% | 105% | 90.9% | 97.2% | 114% | 105% | – | 102% | – | 126% | – | 105% | 101% | 111% | 102%
N#Cc1ccc(S(=O)(=O)Nc2ccc(-c3cnc(N)[nH]3)cc2)cc1 | 105% | 102% | 89.7% | 98.6% | 99.7% | 92.3% | 101% | 98.2% | 104% | 101% | 98.9% | 104% | 106% | 108% | 98.3% | 102% | – | –
Cc1nc(-c2cc3ccccc3c(N3CCN(C)CC3)n2)cs1 | 96.3% | 90% | 67% | 98.2% | 94% | 72.1% | – | 103% | 99.2% | 98.8% | 104% | 102% | 97.1% | 97.3% | 85.5% | 94.3% | 102% | 98%
CS(=O)c1nccc(-c2c(-c3ccc(F)c(OCCc4ccc(F)cc4)c3)nc3sccn23)n1 (stereo not drawn) | 36.1% | 93.4% | -45.1% (active) | 107% | 37.7% | 47.3% | 82.2% | – | 18% | 66.6% | 103% | 82.1% | 105% | -40.4% (active) | 88.7% | 105% | -8.59% (active) | 9.78% (active)
Cc1ccc(NC(=O)c2cc(/C=C/C(=O)NO)cc(C(F)(F)F)c2)cc1Nc1nccc(-c2cccnc2)n1 | 28% | 2.25% (active) | 18.8% | 15.2% | 18.5% | 6.2% (active) | – | 5.21% (active) | -13% (active) | -12.2% (active) | 17.4% | 23% | -38.3% (active) | 2.46% (active) | -14.5% (active) | 87.8% | 4.9% (active) | 5.15% (active)
O=C1c2c(c3c4ccc(Br)cc4oc3c3[nH]c4ccccc4c23)C(=O)N1CCO | 53.7% | 34% | 25.6% | 107% | 12% | 23.6% | 52.4% | 21.7% | 43.3% | 50.4% | 69.9% | – | 37.4% | 43.4% | 88.5% | 44.7% | – | –
CCNCCCn1c2c(c3cc(OC)c(OC)cc3c1=O)C(=O)c1cc(OC)cnc1-2 | 43.3% | 20.8% | 18% | 64.4% | 6.11% (active) | 18.3% | 15.8% | 8.89% (active) | -34.9% (active) | – | 46.2% | 6.87% (active) | -32.1% (active) | 32.3% | 80.2% | 26.9% | – | –
C(=C(\C1=NCCN1)n1cnc2ccccc21)/c1ccc2ccccc2c1 | 73.2% | 73.3% | 68% | 77.8% | 72.9% | 53.3% | – | 63.5% | 67.1% | 88.5% | 79.4% | 72.6% | 66% | 81.2% | 57.6% | 76.6% | 42.5% | 67%
Nc1nc(-c2cccc([N+](=O)[O-])c2)c(N=Nc2ccccc2[N+](=O)[O-])s1 | 48.7% | 1.17% (active) | -36.4% (active) | -38.6% (active) | -72.6% (active) | -27% (active) | – | 46.7% | 36.4% | 8.47% (active) | 43.5% | -2.02% (active) | -46.6% (active) | 1.09% (active) | 6.64% (active) | 16.8% | 48.5% | 62%
CN1CCN(c2nc(-c3csc(-c4ccncc4)n3)cc3ccccc23)CC1 | 73.5% | 70.4% | 71.4% | 75.9% | 54.7% | 58.7% | – | 26.5% | 47.1% | 84% | 76.1% | 84.9% | 86.4% | 56.8% | 66.1% | 68% | -18.2% (active) | 40.6%
